Experimental findings from PubChem BioAssay (NCI) are described below.

This is part of a sample that, as a whole, favours compounds with a hit. Of some 83,000 tested, about 20% had one in any assay.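 Results are percent growth after 48 hours of single-concentration exposure. 100 means growth as in untreated cells, lower positive values show inhibition; negative values down to -100 show cell death.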 Values without a mark were called inactive. Activity calls are given as the source filed them. Rule for the calls: active = growth percent below 10; inactive = the rest.

This test deals with HL-60(TB) leukemia. In words: NCI-60 one-dose screen, 48 h (100 = growth as untreated, 0 = no growth, -100 = all killed). The note with it: 10 µM unless noted.
With `COc1ccc2[nH]c(O)c(/C=c3/cc4c(c(-c5ccc(F)c(OC)c5)n3)=Nc3ccccc3-4)c2c1`, the growth is 47%.

Consider `COc1c(B(O)O)cc(F)cc1-c1nc2ccc3[nH]ncc3c2c2c1CCCC2`, for which the growth was -2.38% (active).

For the compound `COc1cccc(-c2nc3sccn3c2-c2ccnc(NCCNC(=O)Nc3cccc(C(F)(F)F)c3)n2)c1`, the growth was 62.8%.

Turning to `C=C1C(=O)O[C@H]2[C@H]1CC/C(COC(=O)NCc1c[nH]c3ccc(Cl)cc13)=C\CC[C@@]1(C)O[C@@H]21`, the growth was -32.9% (active).

With `C#Cc1cccc(Nc2ncnc3cc4c(cc23)OCCOCCOCCO4)c1`, the growth was 88.1%.

Turning to `C[C@@H]1O[C@@H](O[C@H]2[C@@H](OC(=O)[C@]34CCC(C)(C)C[C@H]3C3=CC[C@@H]5[C@@]6(C)C[C@H](O)[C@H](O[C@@H]7O[C@H](CO)[C@@H](O)[C@H](O)[C@H]7O)[C@@](C)(CO)[C@@H]6CC[C@@]5(C)[C@]3(C)C[C@H]4O)OC[C@@H](O)[C@@H]2O)[C@H](O)[C@H](O[C@@H]2OC[C@@H](O)[C@H](O[C@@H]3OC[C@](O)(CO)[C@H]3O[C@@H]3OC[C@@H](O)[C@H](O)[C@H]3O)[C@H]2O)[C@H]1O[C@@H]1OC[C@](O)(CO)[C@H]1O`, the growth is 21.4%.

Consider `CC(=Nc1ccccc1)C1=C(O)C(Cc2ccccc2)NC1=O` (centres undefined), for which the growth was -52.3% (active).

`CCCSc1nc2ccc(C)cc2cc1/C=[N+](\[O-])c1ccccc1`: the growth was 14.1%.

Turning to `COc1ncnc2c1ncn2C/C(Br)=C(\Br)CCl`, the growth is 47.1%.

In the case of `C[C@@H]1CC[C@@H]2[C@@H]1[C@H](OC(=O)/C=C/c1ccccc1)[C@]1(c3ccccc3)C[C@@H](OC(=O)CO)[C@@]2(C)O1`, the growth is 105%.

Turning to `O=C(COc1ccc(/C=C2\Oc3ccc4ccccc4c3C2=O)cc1)c1ccc([N+](=O)[O-])cc1`, the growth is 75.9%.

On to `O=C(O)CC1=CCCCC1`, for which the growth was 95.5%.

For `COc1cc(Nc2ccnc(N3CCN(c4ccnc5cc(Cl)ccc45)CC3)n2)cc(OC)c1`, the growth is -23.7% (active).

`CCCCCCCCCCCCCCCCCC1=NCCN1C(=O)OCCO`: the growth is 35.5%.

For `O=C(c1ccc(F)c(Cl)c1)N1c2ccccc2Sc2ccccc21`, the growth is 30.8%.

With `CS(=O)(=O)Nc1cc(-c2ccc3ncnc(Nc4ccc5c(cnn5Cc5cccnc5)c4)c3c2)cnc1Cl`, the growth was 33.6%.

Regarding `C#Cc1cccc(NC(=O)Nc2ccccc2NC(=O)CCl)c1`, the growth was 16.8% [8.25 µM].

`O=S(=O)(Nc1cc(Sc2nc3ccccc3s2)c(O)c2ccccc12)c1ccc2ccccc2c1`: the growth is 71.6%.

Turning to `O=[N+]([O-])c1ccc(N=Nc2ccc(O)cc2O)cc1`, the growth was 32.5%.

Turning to `Cc1ccc(C)c(S(=O)(=O)NC2c3ccccc3Oc3ccccc32)c1`, the growth was 86.9%.

As for `CCOC(=O)c1c(C(=O)c2cn(C)c3ccc(Br)cc23)c(-c2cn(C)c3ccc(Br)cc23)n(NC(=O)OC(C)(C)C)c1C`, the growth is 100% [100 µM].

In the case of `COc1cc(/C=C2\C(=O)N(c3c(Cl)cccc3Cl)c3ccccc32)cc(OC)c1OCCCCCCn1c2ccccc2c(=O)c2ccccc21`, the growth is 106%.

For the compound `CCCCNc1nnc2n(Cc3ccccc3)c(=O)c3c4c(sc3n12)CCCC4`, the growth is 90.5%.

On to `Cc1ccc([P+](Cc2ccccc2)(c2ccccc2)c2ccccc2)cc1`, for which the growth is -36.4% (active).

In the case of `O=C(Oc1c(Cl)c(Cl)c(Cl)c(Cl)c1Cl)C1CCCN1C(=O)OCc1ccccc1` (centres undefined), the growth was -12.5% (active).

For the compound `Cc1nn(CCO)c(C)c1N=[N+]([O-])c1c(C)nn(CCO)c1C`, the growth was -45.8% (active).

For the compound `CC1(O)CCCCCC1`, the growth was 92.7%.

Regarding `N#Cc1c(N)nn(C(=O)c2ccc(NC(=O)c3ccccn3)cc2)c1-c1ccc(Cl)cc1`, the growth was 69.1%.

Regarding `COc1ccc(/C=C/c2cccc[n+]2C)cc1`, the growth is 105%.

Consider `COc1ccc2c(CCCCC(c3ccccc3)c3ccccc3)c3[n+](cc2c1OC)CCc1cc2c(cc1-3)OCO2`, for which the growth was -35.5% (active).

Regarding `CN1CCN(c2ccc3c(c2)nc(NNC(=O)c2cnccn2)c2cccn23)CC1`, the growth is -9.26% (active).

For `N#C/C(=C\c1ccc(Br)cc1)n1nnc2cc(Cl)c(Cl)cc21`, the growth was -0.568% (active).

With `O=c1c2cccc(F)c2sc2c(NCCCNCCO)nc3ccccc3c12`, the growth was -6.55% (active).

As to `Oc1ccccc1-c1nc2c3ccccc3c3ccccc3c2o1`, the growth is 88%.
